For eight compounds, composite z-score, composite Z-score and z-score results are on record in PubChem BioAssay.

For one assay, the target named is Albumin (Bos taurus) (UniProt P02769). The assay can be described thus: bovine serum albumin binders on microarray, profiling panel, artefact control for SMM control protein annotation, biochemical, small-molecule microarray, Alexa647 label, 635/667 nm fluorescence (AID 1118).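 Note: score merges 667 nm emission intensity and signal-to-noise per printed compound spot.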 The settings on record: BSA-A647 binding, fluorescence 635 nm, higher = more signal.
Albumin (Bos taurus), sequence (P02769 whole entry, looked up): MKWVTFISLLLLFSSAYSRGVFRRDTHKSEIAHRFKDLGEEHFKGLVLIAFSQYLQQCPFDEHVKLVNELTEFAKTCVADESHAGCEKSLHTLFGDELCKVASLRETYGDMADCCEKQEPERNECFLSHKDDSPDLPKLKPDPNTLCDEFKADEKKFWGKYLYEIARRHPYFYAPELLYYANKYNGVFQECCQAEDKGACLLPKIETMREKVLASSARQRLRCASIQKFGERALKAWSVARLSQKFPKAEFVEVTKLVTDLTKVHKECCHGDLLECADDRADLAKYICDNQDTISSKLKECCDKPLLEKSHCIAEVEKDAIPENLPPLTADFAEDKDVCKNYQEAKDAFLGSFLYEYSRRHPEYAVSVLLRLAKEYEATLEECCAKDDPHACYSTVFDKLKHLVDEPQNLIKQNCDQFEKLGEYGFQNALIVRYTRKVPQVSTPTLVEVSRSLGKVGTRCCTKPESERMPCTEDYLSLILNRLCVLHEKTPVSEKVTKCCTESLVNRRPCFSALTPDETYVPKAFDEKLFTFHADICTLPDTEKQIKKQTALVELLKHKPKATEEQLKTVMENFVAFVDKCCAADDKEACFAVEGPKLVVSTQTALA
Assay [1] can be described thus: small-molecule microarray binders of probe aXIP, primary screen, biochemical, NeuroSMM set, 635/667 nm fluorescence (AID 1119).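 Note: probe is the protein aXip251-270 applied at 1 µg/mL to compound-printed slides; binding of probe to printed compounds measured as 667 nm fluorescence plus signal to noise.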 The settings on record: higher = more signal, called active from +8 up or from −8 down.
The nature of assay [2]: small-molecule binders of probe aNOTCH3, primary screen, biochemical, small-molecule microarray, 635/667 nm fluorescence (AID 1120).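 Note: probe is a biotin-tagged antibody raised against NOTCH3 rather than NOTCH3 protein; score merges spot fluorescence near 667 nm with spot signal to noise.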 The settings on record: higher = more signal.
Assay [3] in a line: small-molecule binders of probe aNOTCH2, primary screen, biochemical, small-molecule microarray, 635/667 nm fluorescence (AID 1121).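 Note: score merges feature fluorescence read at 667 nm with its signal to noise.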 The settings on record: higher = more signal.
Assay [4] has as its target Carbonic anhydrase 2 (Homo sapiens) (UniProt P00918). The assay can be described thus: CAII small-molecule binders, profiling panel, biochemical, small-molecule microarray, Alexa647-labelled CAII (AID 1122). As to conditions: CAII-A647 binding fluorescence, higher = more signal.
Assay [5] can be described thus: COS7 lysate on small-molecule microarray, probe aHis, 635 nm (AID 1123).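 Note: z-score combines 667nm fluorescence intensity with signal-to-noise per printed compound spot.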 As to conditions: COS7 cell lysate, fluorescence, higher = more signal.
Assay [6] can be described thus: compound binding in COS7 lysate, probe aLAP1, primary screen, cell lysate, small-molecule microarray (AID 1124).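 Note: lysate comes from COS7 cells expressing LAP1 and is applied at 0.3 µg/mL; score merges spot fluorescence near 667 nm with signal-to-noise over triplicate slides.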 The settings on record: probe aLAP1, fluorescence, higher = more signal.
Another assay deals with Sam68 (KHDRBS1). The assay can be described thus: Sam68 small-molecule binders, primary screen, biochemical, small-molecule microarray, 635 nm fluorescence (AID 1125).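 Note: score merges 667 nm channel intensity with signal to noise over triplicate slides.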 The settings on record: small-molecule microarray binding, higher = more signal.
Assay [7] relates to Chordin-like protein 2 (CHRDL2). Nature of the assay: CHRDL2 small-molecule binders, primary screen, biochemical, small-molecule microarray, 635 nm fluorescence (AID 1126).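 Note: printed compound slides probed with Chrdl2 protein at 4 µg/mL for 1 h at 4 C; score merges 667 nm emission intensity with signal to noise over three replicate slides.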 As to conditions: small-molecule microarray binding, fluorescence 635 nm; higher = more signal.
In assay [8] the target is Concanavalin-A (Canavalia ensiformis) (UniProt P02866). The assay can be described thus: ConA small-molecule binders, primary screen, artefact control for SMM control protein annotation, biochemical, small-molecule microarray, Alexa647 label, 635 nm (AID 1127).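 Note: z combines 667 nm emission intensity with signal-to-noise across three replicate slides.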 As to conditions: ConA-A647 binding fluorescence, higher = more signal.
Concanavalin-A (Canavalia ensiformis), sequence (P02866 whole entry, looked up): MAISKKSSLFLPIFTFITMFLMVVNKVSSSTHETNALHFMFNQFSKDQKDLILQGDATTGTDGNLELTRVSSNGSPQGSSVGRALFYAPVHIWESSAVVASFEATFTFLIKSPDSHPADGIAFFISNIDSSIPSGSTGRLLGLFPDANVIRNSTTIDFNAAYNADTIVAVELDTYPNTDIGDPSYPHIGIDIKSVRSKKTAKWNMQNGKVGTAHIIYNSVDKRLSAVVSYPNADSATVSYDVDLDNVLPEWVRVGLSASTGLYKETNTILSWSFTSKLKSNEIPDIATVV
A short description of assay [9]: anti-His antibody binders, primary screen, artefact control for SMM control protein annotation, biochemical, small-molecule microarray, 635 nm fluorescence (AID 1128).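 Note: score merges feature fluorescence with signal-to-noise for each printed compound spot.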 As to conditions: anti-His Alexa647 antibody binding, higher = more signal.
Assay [10] relates to Human papillomavirus type 1a E7 protein (residues 1-88). Nature of the assay: HPV1a E7 small-molecule binders, primary screen, biochemical, small-molecule microarray, residues 1-88, 635 nm (AID 1129). The settings on record: small-molecule microarray binding, fluorescence 635 nm; higher = more signal.
For assay [11], the target named is Focal adhesion kinase 1 (Homo sapiens) (UniProt Q05397). The assay can be described thus: small-molecule microarray binders of FAK, primary screen, biochemical, 635/667 nm fluorescence, BSA, DTT (AID 1130).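 Note: composite of spot emission at 667 nm and signal to noise over triplicate slides.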 As to conditions: PTK2 binding, 635 nm fluorescence, higher = more signal.
Focal adhesion kinase 1 (Homo sapiens), sequence (Q05397 whole entry, looked up): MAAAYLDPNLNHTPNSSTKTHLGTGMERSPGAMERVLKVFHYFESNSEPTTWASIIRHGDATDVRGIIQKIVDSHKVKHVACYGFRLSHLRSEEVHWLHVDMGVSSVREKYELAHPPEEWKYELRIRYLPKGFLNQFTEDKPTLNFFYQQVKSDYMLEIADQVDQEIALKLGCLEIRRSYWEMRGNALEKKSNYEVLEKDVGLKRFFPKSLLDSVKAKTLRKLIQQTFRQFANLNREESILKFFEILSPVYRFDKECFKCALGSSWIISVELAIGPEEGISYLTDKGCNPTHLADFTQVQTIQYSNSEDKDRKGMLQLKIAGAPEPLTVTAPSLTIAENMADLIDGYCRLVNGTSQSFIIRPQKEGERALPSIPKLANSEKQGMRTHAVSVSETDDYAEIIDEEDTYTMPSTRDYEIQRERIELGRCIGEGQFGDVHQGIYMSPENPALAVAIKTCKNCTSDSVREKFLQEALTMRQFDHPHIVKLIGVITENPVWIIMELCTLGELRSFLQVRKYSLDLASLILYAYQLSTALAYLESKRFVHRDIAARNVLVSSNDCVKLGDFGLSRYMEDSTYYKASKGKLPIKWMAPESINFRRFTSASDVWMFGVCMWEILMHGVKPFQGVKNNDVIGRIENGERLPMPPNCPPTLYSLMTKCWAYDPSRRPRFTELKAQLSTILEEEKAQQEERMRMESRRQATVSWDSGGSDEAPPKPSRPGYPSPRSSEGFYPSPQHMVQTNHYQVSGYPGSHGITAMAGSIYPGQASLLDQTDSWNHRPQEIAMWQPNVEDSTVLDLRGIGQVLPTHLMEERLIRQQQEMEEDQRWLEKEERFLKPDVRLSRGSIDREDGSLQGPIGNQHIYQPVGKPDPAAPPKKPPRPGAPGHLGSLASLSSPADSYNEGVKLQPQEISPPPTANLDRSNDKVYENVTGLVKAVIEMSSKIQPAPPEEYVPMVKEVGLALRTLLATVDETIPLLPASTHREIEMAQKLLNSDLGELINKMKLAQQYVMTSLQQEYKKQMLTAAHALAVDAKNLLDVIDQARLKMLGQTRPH
In assay [12] the test system is Fibrinogen (Alexa647-labelled). The assay can be described thus: fibrinogen binders on compound microarrays, profiling panel, artefact control for SMM control-protein annotation, biochemical, small-molecule microarray, 635/667 nm fluorescence (AID 1131).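 Note: z-score merges 667 nm fluorescence with per-spot signal-to-noise over triplicate slides.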 As to conditions: fibrinogen-A647 binding fluorescence, higher = more signal.
In assay [13] the target is Follistatin (Homo sapiens) (UniProt P19883). Nature of the assay: follistatin binders on small-molecule microarrays, primary screen, biochemical, small-molecule microarray, 635/667 nm fluorescence (AID 1132). As to conditions: FST binding, 635 nm fluorescence, higher = more signal.
Follistatin (Homo sapiens), sequence (P19883 whole entry, looked up): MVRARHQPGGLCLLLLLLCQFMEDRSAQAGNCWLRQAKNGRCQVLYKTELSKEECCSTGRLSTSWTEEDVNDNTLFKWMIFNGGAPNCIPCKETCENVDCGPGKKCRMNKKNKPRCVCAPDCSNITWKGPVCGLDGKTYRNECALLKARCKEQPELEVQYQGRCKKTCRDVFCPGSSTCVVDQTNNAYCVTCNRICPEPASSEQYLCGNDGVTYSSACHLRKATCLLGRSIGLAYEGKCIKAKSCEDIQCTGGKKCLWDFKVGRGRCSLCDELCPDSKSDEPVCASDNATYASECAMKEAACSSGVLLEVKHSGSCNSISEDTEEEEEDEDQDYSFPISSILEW
The target in assay [14] is Fibroblast growth factor 2 (Homo sapiens) (UniProt P09038). The assay can be described thus: FGF2 binders on small-molecule microarrays, primary screen, biochemical, small-molecule microarray, 635/667 nm fluorescence (AID 1133). The settings on record: small-molecule microarray binding, FGF2, fluorescence 635/667; higher = more signal.
Fibroblast growth factor 2 (Homo sapiens), sequence (P09038 whole entry, looked up): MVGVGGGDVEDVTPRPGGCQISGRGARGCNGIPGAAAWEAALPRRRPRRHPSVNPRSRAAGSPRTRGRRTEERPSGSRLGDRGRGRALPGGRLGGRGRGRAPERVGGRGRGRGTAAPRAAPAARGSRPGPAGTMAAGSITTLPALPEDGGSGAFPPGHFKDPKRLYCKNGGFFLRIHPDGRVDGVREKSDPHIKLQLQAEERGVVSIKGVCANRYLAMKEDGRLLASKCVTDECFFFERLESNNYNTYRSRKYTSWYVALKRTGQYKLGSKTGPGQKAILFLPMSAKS
The nature of assay [15]: mitochondrial membrane potential change in A549 cells, profiling panel, cell-based, JC-1 fluorescence, basal, 24 h, 100 nL (AID 1138).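 Note: A549 lung adenocarcinoma cells under basal conditions with no added stimulus; test concentration not given here.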 The settings on record: higher = more signal.
The test system of another assay is Lefty1. The assay can be described thus: Lefty1 binders on small-molecule microarrays, primary screen, biochemical, small-molecule microarray, 635/667 nm fluorescence (AID 1139). The settings on record: small-molecule microarray binding, fluorescence 635/667; higher = more signal.
Assay [16] concerns wheat germ agglutinin (Triticum aestivum), Alexa647-labelled. Nature of the assay: wheat germ agglutinin binders on compound microarrays, profiling panel, artefact control for SMM control-protein annotation, biochemical, small-molecule microarray, 635/667 nm fluorescence (AID 1140).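 Note: score merges 667 nm feature emission with signal to noise over triplicate slides.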 The settings on record: WGA-A647 binding, 635 nm fluorescence, higher = more signal.
Assay [17] has as its target Luciferin 4-monooxygenase (Photinus pyralis) (UniProt P08659). The assay can be described thus: firefly luciferase enzyme inhibitors, primary screen, biochemical, luminescence, purified enzyme, 2006 set (AID 1141).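 Note: cell-free assay with purified firefly luciferase at 100 ng per well in PBS; test concentration not given here.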 As to conditions: SteadyGlo luminescence, 30 min, higher = more signal, called active from +8 up or from −8 down.

The structures appear in SMILES notation. The source made the active and inactive calls.

Luciferin 4-monooxygenase (Photinus pyralis), sequence (P08659 whole entry, looked up): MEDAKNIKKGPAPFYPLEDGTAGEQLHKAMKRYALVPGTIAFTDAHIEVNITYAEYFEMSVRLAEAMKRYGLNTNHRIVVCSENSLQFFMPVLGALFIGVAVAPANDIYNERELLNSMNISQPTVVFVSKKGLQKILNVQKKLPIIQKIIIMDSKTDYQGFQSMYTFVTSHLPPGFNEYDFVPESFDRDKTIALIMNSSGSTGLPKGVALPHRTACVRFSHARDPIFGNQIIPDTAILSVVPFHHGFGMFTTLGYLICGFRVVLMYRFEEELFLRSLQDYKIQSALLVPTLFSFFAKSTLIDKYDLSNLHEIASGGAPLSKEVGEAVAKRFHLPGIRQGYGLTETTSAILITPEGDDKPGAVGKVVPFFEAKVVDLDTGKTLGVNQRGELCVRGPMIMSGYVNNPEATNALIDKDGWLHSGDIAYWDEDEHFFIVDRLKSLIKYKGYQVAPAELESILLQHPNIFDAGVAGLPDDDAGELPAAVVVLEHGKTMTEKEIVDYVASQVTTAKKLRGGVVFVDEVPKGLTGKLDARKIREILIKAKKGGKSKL

For the compound `CCCC=C(CCC)[C@@H](NC(=O)c1cccs1)c1ccc(C(=O)OC)cc1`, the composite z-score is -0.0481 with Albumin (Bos taurus); 1.29 in assay [2]; 0.728 in assay [3]; 0.0222 in assay [4]; 0.0362 in assay [5]; -0.0022 in [6]. For the same compound, the composite z-score in the assay with Sam68 (KHDRBS1) was -0.411; in assay [7], 0.513; in [8] it was 0.588; in assay [9] it was 0.196; in [10], 0.741; in assay [11], 0.205. Also, the composite z-score in assay [12] is 0.686; in [13], 0.816; in assay [14] it was 1.13; in the assay with Lefty1, -0.223; in assay [16] it was -0.119. In addition, in assay [1], the composite Z-score was 0.0599 (inactive). In addition, the z-score in [15] was 0.733; in assay [17], 2.23 (inactive).
For `CC(C)c1ccc(NN2C(C(O)c3ccc(F)cc3)C=CC3C(=O)N(c4ccccc4)C(=O)C32)cc1` (stereo not given), the composite z-score with Albumin (Bos taurus) turned out to be 0.839; in assay [2] it was 0.378; in assay [3], 0.0147; in [4], 0.378; in assay [5], 2.79; in assay [6], 0.846. In addition, the composite z-score with Sam68 (KHDRBS1) is 1.31; in assay [7], -0.0773; in assay [8] it was 1.1; in [9], 0.651; in assay [10] it was 1.24; in [11], 0.515. Besides, the composite z-score in [12] is 0.989; in [13], 1.16; in assay [14], -0.15; in the assay with Lefty1 it was 0.138; in [16], 0.886. The composite Z-score in assay [1] is 0.131 (inactive). In addition, the z-score is -0.559 in [15] and -2.01 (inactive) in assay [17].
With `COc1cc(NN2C(C(O)c3ccco3)C=CC3C(=O)N(C)C(=O)C32)cc(OC)c1OC` (stereo not given), the composite z-score with Albumin (Bos taurus) was 0.593; in [2], 0.313; in assay [3], 0.267; in [4] it was 0.738; in assay [5], 0.815; in assay [6], -0.0901. In addition, the composite z-score was 0.633 with Sam68 (KHDRBS1); 0.861 in assay [7]; 0.215 in [8]; 1.04 in [9]; 0.388 in assay [10]; -0.422 in [11]. The composite z-score was 0.127 in [12]; -0.0496 in assay [13]; 0.127 in assay [14]; 0.0051 with Lefty1; 0.793 in assay [16]. In addition, the composite Z-score in assay [1] was 0.319 (inactive). For the same compound, the values for the z-score in assay [15] and in [17] were 0.629 and -0.249 (inactive), respectively.
As to `Cc1ccc(C(C)CC(O)C2C=CC3C(=O)N(c4ccccc4)C(=O)C3N2Nc2ccccc2)o1` (stereo not given), the composite z-score was 0.804 in the assay with Albumin (Bos taurus); 0.257 in assay [2]; -0.0303 in assay [3]; 0.382 in assay [4]; 1.55 in assay [5]; 0.412 in [6]. Moreover, the composite z-score in the assay on Sam68 (KHDRBS1) was 1.29; in assay [7], -0.19; in assay [8], 1.09; in assay [9], 0.943; in assay [10], 1.28; in assay [11] it was 0.908. Further, the composite z-score was 0.821 in assay [12]; 1.03 in assay [13]; -0.0968 in [14]; -0.0661 with Lefty1; 0.982 in assay [16]. Further, the composite Z-score in assay [1] is -0.474 (inactive). Moreover, the figures for the z-score in assay [15] and in assay [17] were -0.592 and -1.22 (inactive), respectively.
As to `O=C1OCCC=C[C@H]2OC34C=CCN(c5ccc6ccccc6c5)C(=O)[C@H]3N(CCCO)C(=O)[C@@H]4C12` (stereo not given in full), the composite z-score was -1.39 with Albumin (Bos taurus); -0.278 in assay [2]; -0.205 in assay [3]; -0.303 in assay [4]; -0.626 in assay [5]; -0.678 in assay [6]. Besides, the composite z-score in the assay on Sam68 (KHDRBS1) was -1.82; in assay [7] it was -2.29; in assay [8], -0.533; in [9], -0.581; in assay [10] it was -2.27; in assay [11], -0.459. The composite z-score is -0.51 in assay [12]; -1.25 in assay [13]; -2.33 in assay [14]; -1.81 with Lefty1; -1.29 in [16]. The composite Z-score in [1] was 0.168 (inactive). Moreover, the z-score was -0.446 in assay [15] and -0.244 (inactive) in assay [17].
In the case of `CS(=O)(=O)CCOC(=O)C1=CC(CCCO)=CC(c2ccc(CN3CCCC3)cc2)N(Cc2sc3ccccc3c2Cl)C=C1C(=O)OCCS(C)(=O)=O` (stereo not given), the composite z-score in the assay with Albumin (Bos taurus) stood at 1; in assay [2] it was 0.439; in assay [3], 0.251; in assay [4] it was 0.823; in assay [5], 2.21; in assay [6] it was 1.12. Moreover, the composite z-score worked out at 1.3 in the assay with Sam68 (KHDRBS1); 1.03 in [7]; 1.19 in assay [8]; 2.17 in [9]; 1.18 in assay [10]; 0.45 in assay [11]. Also, the composite z-score in assay [12] worked out at 1; in assay [13], 0.526; in [14], 1.21; in the assay with Lefty1 it was 0.722; in assay [16] it was 1.31. Also, the composite Z-score in [1] is 1.14 (inactive). Also, the figures for the z-score in assay [15] and in [17] were 2.31 and -1.57 (inactive), respectively.
`COC(=O)[C@@]1(Cc2ccc(F)cc2)[C@H]2c3cc(C(=O)N4CCCC4)n(CCc4c[nH]c5ccccc45)c3C[C@H]2CN1C(=O)c1ccccc1`: the composite z-score with Albumin (Bos taurus) was 1.11; in [2], 0.558; in assay [3] it was 0.184; in [4], 0.795; in [5], 3.17; in assay [6] it was 1.76. The composite z-score in the assay on Sam68 (KHDRBS1) stood at 1.3; in assay [7] it was 0.291; in assay [8] it was 0.984; in assay [9], 1.56; in [10] it was 1.26; in [11], 1.27. For the same compound, the composite z-score in assay [12] was 0.97; in assay [13] it was 0.867; in assay [14], 0.577; in the assay with Lefty1, -0.627; in assay [16], 0.816. The composite Z-score in [1] is -0.263 (inactive). In addition, the z-score in assay [15] is 0.775; in assay [17] it was 2.04 (inactive).
Consider `C=CCNC(=O)[C@@H]1[C@H]2C(=O)O[C@H](c3ccccc3)[C@H](c3ccccc3)N2[C@H](c2ccccc2OCCO)[C@@]12C(=O)N(C(=O)OCCOC)c1ccc(C#CC3(O)CCCCCC3)cc12`, for which the composite z-score was 0.351 in the assay with Albumin (Bos taurus); 0.11 in assay [2]; -0.0708 in [3]; 0.354 in [4]; 2.15 in assay [5]; 0.618 in [6]. In addition, the composite z-score is 1.29 in the assay with Sam68 (KHDRBS1); 0.755 in assay [7]; 1.07 in assay [8]; 0.713 in assay [9]; 1.22 in assay [10]; 0.894 in assay [11]. The composite z-score is 0.905 in assay [12]; 1.34 in assay [13]; 0.924 in assay [14]; 0.988 in the assay on Lefty1; 0.323 in assay [16]. In addition, in [1], the composite Z-score is 0.0141 (inactive). The z-score was -1.2 in [15] and 0.558 (inactive) in [17].
